Assay outcomes: PubChem BioAssay, Center for Chemical Genomics, University of Michigan
Most compounds without a hit are left out; they make up all but 0.9% or so of the library.
CDC25B CDK2 inh: human CDC25B-CDK2/CyclinA binding inhibition. P30305+P24941. z-score (test concentration not listed). HTRF CDC25B-CDK2/CyclinA binding, anti-His/anti-Flag; active compounds read high. hit rate 0.72% among 94,000; in the data active = z-score above about 3.2
TAR Tat displ: HIV-1 TAR-Tat binding disruption; HIV-1 TAR RNA, Tat peptide displacement FRET; active compounds read high; z-score (no concentration beside the values); hit rate 0.6% among 100,000; AID 1259389; active = z-score of 3 or more in at least 2 runs
* hit, by the source's call; . = no result shown; ! = repeats disagree.

SMILES	CDC25B CDK2 inh	TAR Tat displ
N#CC1=C2SCN(Cc3ccccc3)CN2C(=O)CC1c1cccc(F)c1 (stereo not given)	4.89*	1.06
CCNc1nc2[nH]c(=O)cc(O)c2s1	10.6*	-0.15
CSc1ccc(NC(=O)NCCN2CCc3ccccc3C2)cc1	12.7*	1.53
CCC1CN(S(=O)(=O)c2ccc(CN3C(=O)c4cccnc4C3=O)cc2)c2cc(Cl)ccc2O1 (stereo not given)	.	-0.42
Cc1ccc(/C=C/c2nn3c(-c4ccoc4C)nnc3s2)cc1	-1.26	0.92
CC(=O)Oc1cc2c(C(=O)NCC3CCCO3)c(C)oc2c2ccccc12 (stereo not given)	2.34	1.29
Cn1nnc2c(NCCn3ccc4ccccc43)ncnc21	.	2.1
N#CC1=C2SCN(Cc3ccco3)CN2C(=O)CC1c1ccc(F)cc1 (stereo not given)	5.97*	-1.47
CC(C)CCNc1nc2c(c(=O)[nH]c(=O)n2C)n1CC(O)COC(C)C (stereo not given)	-1.94	0.18
O=C(O)C1CCCCC1C(=O)Nc1ccc(N2CCOCC2)c2nonc12 (stereo not given)	-0.18	0.22
O=C(O)C1CCCN(S(=O)(=O)c2ccccc2Br)C1 (stereo not given)	0.19	-0.3
COc1ccccc1C1Oc2ccccc2C2CC(c3cccnc3)=NN21 (stereo not given)	-0.43	3.47*
NCCOC(=O)Nc1nc2ccccc2[nH]1	-1.85	0.16
CCN(CCS(=O)(=O)N1CCNCC1)S(=O)(=O)c1ccc(C2CCCCC2)cc1	.	0.48
O=C1CC(c2ccccc2)CC2=C1C(c1cccc(O)c1)Nc1ccccc1N2 (stereo not given)	0.07	-0.13
Cc1ccc(NC(=O)Nc2nnc(CC(=O)Nc3ccccc3)s2)cc1	0.1	.
CCOC(=O)c1[nH]c2sc(C)c(C)c2c1N	2.95	-2.67
COc1ccc(C(=O)CSc2ccc(-c3cccs3)nn2)cc1	.	0.45
Cc1ccc(Cl)cc1Nc1nn2c(=O)c3ccc(C(=O)NCC4CCCO4)cc3nc2s1 (stereo not given)	.	-0.99
O=C1c2ccccc2C(Nc2cccnc2)N1c1ccccn1 (stereo not given)	9.87*	-0.14
Cc1cc(C)c(S(=O)(=O)Nc2cc3c(cc2C)n(C)c(=O)n3C)c(C)c1	.	0.42
Nc1ccc(C(=O)O)c(O)c1 (tested in a mixture with another compound)	.	16.1*
O=C(O)c1ccc2c(c1)[C@@H]1C=CC[C@@H]1[C@H](c1cccc(C(F)(F)F)c1)N2	-0.52	.
O=S(=O)(Nc1ccc2c(c1)OCCO2)c1csc(-c2cc(C(F)(F)F)on2)c1	-0.65	.
CNC(=O)c1c(NC(=O)Cc2coc3ccc(OC)cc23)sc2c1CCCC2	-1.22	-2.95
SMILES	CDC25B CDK2 inh	TAR Tat displ
C=CCN1C(=S)Nc2cccc[n+]2[B-]1(CCCC)CCCC	3.9*	.
O=C(Nc1cnc2ccccc2c1)c1ccco1	.	0.67
COC(=O)c1cnn(-c2ccccc2)c1-n1cccc1	.	1.82
Cc1c(C(=O)O)sc2ncnc(Nc3ccccc3)c12	.	-8.32
Cc1nn(-c2nc3ccccc3[nH]2)c2c1C(c1cc(F)cc(F)c1)CC(=O)N2 (stereo not given)	.	1.53
Clc1ccc(OCCn2c(/C=C/c3ccco3)nc3ccccc32)cc1	0.11	-5.79
Cc1ccccc1/C=C/c1nn2c(-c3ccoc3C)nnc2s1	-1.16	0.29
Cn1c(=O)c2c(c3ccccc31)OC(=O)CC2c1ccccc1 (stereo not given)	-0.44	-0.31
O=C(O)c1cc(Nc2nc(-c3cccnc3)cs2)ccc1O	-5.72	4.39*
CCOC(=O)Cc1c(C)nc2c(-c3ccc(Cl)cc3)c(C)nn2c1C	-2.96	.
COC(=O)c1c(NC(=O)Cn2nc(C(F)(F)F)cc2C)sc2c1CCC(C)C2 (stereo not given)	.	1.18
COC(=O)CSc1nnnn1-c1ccc(C(=O)O)cc1	-0.41	-0.09
O=C(NCCN1CCCC1)C1=Cc2sc3c(c2CS1)CCCC3	.	2.15
COc1cc(-c2oc3cc(O)cc(O)c3c(=O)c2O[C@@H]2O[C@H](CO)[C@@H](O)[C@H](O)[C@H]2O)ccc1O	.	0.39
COc1cccc(C2CC(=O)N3CN(Cc4ccco4)CSC3=C2C#N)c1OC (stereo not given)	3.37*	0.63
O=C(NCc1ccco1)C1CCN(c2ccc(-c3cccs3)nn2)CC1	.	-0.61
O=C(Nc1cc(F)c(Br)cc1F)c1ccco1	-2.67	.
Cc1c(C(=O)O)sc2ncnc(NCc3ccco3)c12	.	1.55
O=C(NCC1CCCO1)c1ccc2c(c1)N(Cc1ccccc1)C(=O)CS2=O (stereo not given)	-0.54	.
COc1ccc(C2NC(=O)NC3=C2CCc2ccccc23)cc1 (stereo not given)	-6.33	.
CC1CN(C(=O)Nc2ccc(Cl)cc2)c2ccccc2O1 (stereo not given)	.	3.94*
Cc1cc(N2CCOCC2)n2nc(-c3ccc(Cl)cc3)nc2n1	-1.9	2.25
COc1ccc(C2Nc3cccc4cccc(c34)N2)cc1Br	1.54	26.3*
Cc1nc(N2CCOCC2)c2c(C(=O)NCc3ccco3)c(C)oc2n1	.	0.38
CN1C(=O)CSc2ccc(NC(=O)NCc3cccnc3)cc21	4.78*	0.5
SMILES	CDC25B CDK2 inh	TAR Tat displ
CN1CCN(C(=O)C2CCCN(c3ncnc4c3nc3n4CCCCC3)C2)CC1 (stereo not given)	.	1.14
Cc1cc2ncc(-c3cnc(SCCS(=O)(=O)c4ccc(Cl)cc4)nc3)c(C)n2n1	-1.63	.
O=C1c2c(O)ccc(O)c2C(=O)c2c(NCCNCCO)ccc(NCCNCCO)c21	-0.47	17.4*
O=C(O)c1ccccc1C(=O)Nc1nc(-c2ccc(Br)cc2)cs1	0	.
CSc1ccc(C2C(C#N)=C(N)OC3=C2CCc2ccccc23)cc1 (stereo not given)	7.5*	.
O=C(O[C@@H]1Cc2c(O)cc(O)cc2O[C@@H]1c1cc(O)c(=O)c2c(O)c(O)cc([C@H]3Oc4cc(O)cc(O)c4C[C@H]3OC(=O)c3cc(O)c(O)c(O)c3)c2c1)c1cc(O)c(O)c(O)c1	.	25.9*
O=C(CSc1nc2ncccc2[nH]1)N1CCc2ccccc2C1	14.8*	1.67
Cc1ccc(S(=O)(=O)c2c(N)n(CCO)c3nc4ccccc4nc23)cc1	18.3*	.
Cc1cc(C)nc(-n2nc(C)c3c2NC(=O)CC3c2cc(F)ccc2F)n1 (stereo not given)	-1.46	-0.19
Cc1onc(-c2c(F)cccc2Cl)c1/C(N)=N/O	-0.45	.
O=C(O)c1ccc2c(c1)[C@@H]1C=CC[C@@H]1[C@H](c1ccccn1)N2	6.04*	.
N/C(=N\OC(=O)/C=C/C(=O)O)c1cc(C(F)(F)F)cc(C(F)(F)F)c1	-1.9	.
CCCc1nn2c(=O)cc(COc3ccc(CC)cc3)nc2s1	-2.24	1.23
COc1ccccc1CNC(=O)c1cccc(-n2c(=S)[nH]c3cc(Cl)ccc3c2=O)c1	-1.43	.
CCCCCCCCCCCCCCCCCCN=C(C)N	4.5*	.
Cc1cc2nc(COc3ccc(C(C)(C)c4ccccc4)cc3)cc(=O)n2o1	1.22	-0.36
COc1ccccc1OCCn1c(CN2CCCCC2)nc2ccccc21	-0.13	0.67
Cc1ccc(CNC(=O)C2=Cc3sc(C)c(C)c3CS2)cc1	.	0.81
COc1cc(C(=O)NC(NC(=S)Nc2cccc3ccccc23)C(Cl)(Cl)Cl)cc(OC)c1OC (stereo not given)	5.06*	.
CC(N)=NCCCC[C@@H](N)C(=O)O	0.56	.
O=S(=O)(c1cccc(F)c1)N1CCN(Cc2ccc3c(c2)OCO3)CC1	-1.27	.
c1csc(-c2nn3cnnc3s2)c1	-0.82	0.39
Cc1cc(=O)[nH]c(-c2cccs2)n1	0.45	.
CCN(CC)c1ccc(Nc2nc(-c3sc(NC(C)=O)nc3C)cs2)cc1	-0.29	0.82
